High-throughput results: PubChem, National Center for Advancing Translational Sciences (NCATS)
FEN1 inh-1: blocks human flap endonuclease 1; P39748; Recombinant FEN1 flap cleavage, fluorescence, 15 min; Potency, µM (titrated, usually from 114 µM), most hits filed as inhibitors; 390,000 tested, 0.35% active; also: nearly all actives have a fitted effect of over 65% in size
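Concentration–response screening of FEN1 (10 nM): 15 min compound preincubation at room temperature, reaction started with 50 nM substrate and read at 0 and 15 min. Corrected, normalized data were fitted by a four-parameter Hill equation.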
PI5P4K alpha inh: PI5P4K alpha (human) kinase inhibition; P48426; PI5P4Kalpha enzyme, ADP-Glo luminescence, 60 min; stronger effect = lower value; max response, %; 330,000 tested, 1.2% active; AID 652105; active = max response of -50% or lower; inconclusive = between -30% and -50%; inactive = -30% or higher; also: value at the top dose of about 77 µM
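PI5P4Kalpha ADP-Glo assay; 5 microM ATP final; 60 min RT reaction; HEPES pH 7.4/EGTA/CHAPS, 5% DMSO; controls lacking substrate or enzyme; luminescent end-point.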
POLI inh: DNA polymerase iota (human) inhibition; Potency, µM (series often up to 115 µM), actives largely listed as inhibitors; Pol iota fluorescent replication assay, 10 min; 390,000 tested, 1% active; Q9UNA4
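Fluorescent replication assay read twice, at 0 min and 10 min after adding 50 nM (final) substrate. Enzyme (10 nM) and compounds were first incubated 15 min at room temperature; enzyme-free buffer wells were negative controls.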
POLB inh: blocks human DNA polymerase beta activity. Pol beta primer extension/strand displacement, fluorescence kinetic. P06746. Potency, µM (series often up to 114 µM), actives largely listed as inhibitors. AID 485314. 340,000 tested, 1.3% active
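Human Pol beta at 10 nM; strand-displacement substrate 50 nM final. Compound exposure 15 min at room temperature before start, reaction 10 min at room temperature.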
Pol eta inh-1: blocks human DNA polymerase eta activity | Q9Y253 | recombinant Pol eta, fluorescent DNA replication assay | Potency, µM (titrated, usually from 114 µM), usual class: inhibitors | 390,000 tested, 1.2% active
Target sequence (Q9Y253 whole entry, looked up): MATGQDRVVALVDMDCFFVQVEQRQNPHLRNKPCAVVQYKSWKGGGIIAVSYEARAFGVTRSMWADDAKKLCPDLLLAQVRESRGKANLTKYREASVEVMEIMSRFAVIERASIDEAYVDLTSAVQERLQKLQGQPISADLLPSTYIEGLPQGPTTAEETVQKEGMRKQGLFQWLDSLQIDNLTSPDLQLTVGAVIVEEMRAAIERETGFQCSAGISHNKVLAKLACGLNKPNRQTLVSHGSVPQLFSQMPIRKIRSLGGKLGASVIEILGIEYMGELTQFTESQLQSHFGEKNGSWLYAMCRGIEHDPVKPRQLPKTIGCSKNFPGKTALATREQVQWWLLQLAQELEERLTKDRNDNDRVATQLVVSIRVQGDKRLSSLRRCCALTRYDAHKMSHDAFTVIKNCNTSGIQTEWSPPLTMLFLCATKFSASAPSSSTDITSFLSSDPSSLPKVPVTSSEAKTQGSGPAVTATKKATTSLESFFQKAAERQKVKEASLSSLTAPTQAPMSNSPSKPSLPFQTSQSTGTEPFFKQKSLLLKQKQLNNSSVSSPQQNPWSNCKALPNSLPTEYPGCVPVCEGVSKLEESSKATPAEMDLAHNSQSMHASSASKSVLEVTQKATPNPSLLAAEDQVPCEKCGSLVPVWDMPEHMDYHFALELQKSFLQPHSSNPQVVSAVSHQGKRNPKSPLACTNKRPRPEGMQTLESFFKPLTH
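Fluorescent replication assay: 50 nM final substrate added after a 15 min room-temperature compound preincubation with 10 nM enzyme. Signal taken at 0 min and again at 10 min.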
Pol kappa inh-1: blocks human DNA polymerase kappa activity. purified Pol kappa, fluorescent DNA synthesis assay, 10 min. Q9UBT6. Potency, µM (series often up to 107 µM), actives largely listed as inhibitors. 400,000 tested, 0.53% active. AID 588579
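First, compounds were pin-transferred onto 10 nM Pol kappa. After 15 min at room temperature, substrate was added to 50 nM final. Fluorescence was then measured kinetically at 0 and 10 min.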
PGK validate: validation of Trypanosoma brucei phosphoglycerate kinase inhibitors | shares compounds with Pol kappa inh-1 | TbPGK coupled GAPDH assay, Kinase-Glo luminescence | Potency, µM (top dose mostly 57.5 µM), most hits filed as inhibitors | 500 tested, 79% active | AID 686980; also: nearly all actives have a fitted effect of over 65% in size
POLI cherry-pick: Inhibitors of human DNA polymerase iota, confirmation; shares compounds with Pol kappa inh-1; Pol iota primer extension, TAMRA/BHQ fluorescence; Potency, µM, most hits filed as inhibitors; 1,500 tested, 77% active; AID 720496
Pol kappa inh-2: confirmation of human DNA polymerase kappa inhibitors | shares compounds with Pol eta inh-1 | purified Pol-kappa, fluorescent strand-displacement substrate | Potency, µM, actives largely listed as inhibitors | 920 tested, 76% active | AID 720501
Pol eta inh-2: confirmation of human DNA polymerase eta inhibitors | shares compounds with Pol eta inh-1 | 2,600 tested, 64% active | Potency, µM, hits mostly inhibitors | AID 720502 | Pol eta primer extension, TAMRA/BHQ fluorescence, 10 min
FEN1 inh-2: FEN1 inhibition, cherry-pick retest | shares compounds with FEN1 inh-1 | FEN1 flap cleavage, TAMRA/BHQ2 fluorogenic DNA substrate | Potency, µM, usual class: inhibitors | 880 tested, 79% active | AID 720498; also: nearly all actives have a fitted effect of over 60% in size
Numbers stand for hits. Only some compounds are listed: those with a hit (about 2.8% of all), similar ones and a draw of the others. Unless noted, calls follow the shape of the dose curve; as a rule, active = well fitted curve in the direction sought with a large enough effect; inconclusive = small, poorly fitted or top-dose-only effect, or another doubt; inactive = no such curve, though single readings can be large; an effect the other way counts as inactive or inconclusive.

How did COc1ccccc1CN1CC[C@@]2(CCCN(C(=O)c3cccn3C)C2)C1 do in these assays?
Pol kappa inh-1: inactive

How did O=C(CSc1nnnn1-c1ccccc1)Nc1ncc(Cc2ccccc2Cl)s1 do in these assays?
FEN1 inh-1: inactive; PI5P4K alpha inh: inactive; POLI inh: inactive; POLB inh: inactive; Pol eta inh-1: inactive; Pol kappa inh-1: inactive

What do the screens show for `CC(=O)N(CN1C(=O)c2ccccc2C1=O)c1cccc(C)c1`?
FEN1 inh-1: inactive; PI5P4K alpha inh: inactive; POLI inh: inactive; POLB inh: inactive; Pol eta inh-1: inactive; Pol kappa inh-1: inactive

Results for COc1cc(OC)c(-c2c3cc(O)c(=O)cc-3oc3cc(O)c(O)cc23)cc1OC ?
FEN1 inh-1: 50.1µM; PI5P4K alpha inh: inactive; POLB inh: 20µM; Pol kappa inh-1: inconclusive; POLI cherry-pick: 1.34; Pol kappa inh-2: 18.9; Pol eta inh-2: 67.5; FEN1 inh-2: 33.8

Results for CCN1/C(=C/C=C/c2oc3ccc(-c4ccccc4)cc3[n+]2CC)Oc2ccc(-c3ccccc3)cc21 ?
FEN1 inh-1: 32µM; PI5P4K alpha inh: -57; POLI inh: inconclusive; POLB inh: 79µM; Pol eta inh-1: inconclusive; Pol kappa inh-1: inconclusive; POLI cherry-pick: 30; Pol kappa inh-2: 38; Pol eta inh-2: 21; FEN1 inh-2: 27

What do the screens show for `COC(=O)C1=COC(OC2OC(CO)C(O)C(O)C2O)C2C1C=CC2(O)CO` (stereo unspecified)?
FEN1 inh-1: inactive; PI5P4K alpha inh: inactive; POLI inh: 40µM; POLB inh: 20µM; Pol eta inh-1: 18µM; Pol kappa inh-1: 35µM; PGK validate: 8.2µM; POLI cherry-pick: 34; Pol eta inh-2: 27; FEN1 inh-2: inconclusive

Results for Oc1ccc(C2=Nn3c(nnc3-c3ccco3)SC2)cc1O ?
FEN1 inh-1: 50.1µM; PI5P4K alpha inh: inconclusive; POLI inh: 2.24µM; POLB inh: 3.98µM; Pol eta inh-1: 3.16µM; Pol kappa inh-1: 20µM; PGK validate: 5.8µM; POLI cherry-pick: 26.7; Pol eta inh-2: 19; FEN1 inh-2: 42.6

Results for Oc1cccc(/C=N/N(Cc2ccccc2)c2ccccc2)c1 ?
FEN1 inh-1: inactive; PI5P4K alpha inh: inactive; POLI inh: inactive; POLB inh: inactive; Pol eta inh-1: inactive; Pol kappa inh-1: inactive

What do the screens show for `COc1cc(C=NNc2ccc(S(=O)(=O)Nc3ccccc3C(=O)O)cc2[N+](=O)[O-])ccc1O`?
FEN1 inh-1: 45µM; PI5P4K alpha inh: -69; POLI inh: inconclusive; Pol eta inh-1: 50µM; Pol kappa inh-1: inactive; POLI cherry-pick: 75; Pol eta inh-2: 19; FEN1 inh-2: 60

Results for O=C1NC(=O)/C(=C\c2ccc(O)cc2O)S1 ?
FEN1 inh-1: 16µM; PI5P4K alpha inh: -92; POLI inh: inconclusive; POLB inh: 1.6µM; Pol eta inh-1: 2.8µM; Pol kappa inh-1: 11µM; POLI cherry-pick: 30; Pol eta inh-2: 27; FEN1 inh-2: 67

What do the screens show for `O=S(=O)(O)c1cc(Cl)cc(N=Nc2ccc(O)cc2O)c1O`?
FEN1 inh-1: 56µM; PI5P4K alpha inh: -98; POLI inh: inactive; Pol eta inh-1: 13µM; Pol kappa inh-1: inactive; POLI cherry-pick: 12; Pol kappa inh-2: 6.7; Pol eta inh-2: 43; FEN1 inh-2: 85

Results for N=C1/C(=C/c2ccc(-c3cccc(C(=O)O)c3)o2)C(=O)N=C2SC(CC(=O)N3CCOCC3)=NN12 ?
FEN1 inh-1: 35.5µM; PI5P4K alpha inh: -83.4; POLI inh: 3.55µM; POLB inh: inconclusive; Pol eta inh-1: 3.55µM; Pol kappa inh-1: inconclusive; POLI cherry-pick: 16.8; Pol eta inh-2: 4.78; FEN1 inh-2: 67.5

How did CN=CC1=C(O)c2ccccc2C1=O do in these assays?
FEN1 inh-1: inactive; POLI inh: inactive; POLB inh: inactive; Pol eta inh-1: inactive; Pol kappa inh-1: inactive

How did CCN1C(=O)[C@@H]2[C@@H]3CN(S(=O)(=O)c4ccc(C)cc4)[C@@H](c4ccccc4)[C@@H]3C(=O)C[C@@H]2C1=O do in these assays?
PI5P4K alpha inh: inactive

How did CC(OC(=O)Cc1coc2ccc3ccccc3c12)C(=O)NC(N)=O (stereo unspecified) do in these assays?
FEN1 inh-1: inactive; PI5P4K alpha inh: inactive; POLI inh: inactive; POLB inh: inactive; Pol eta inh-1: inactive; Pol kappa inh-1: inactive

Results for Cc1ccc(CNC(=O)c2ccc(N3CCC4(CC3)CC(c3ccccc3)=NO4)c(NC(=O)c3ccc(Cl)c([N+](=O)[O-])c3)c2)cc1 ?
FEN1 inh-1: inactive; PI5P4K alpha inh: inactive; POLI inh: inactive; Pol eta inh-1: inactive; Pol kappa inh-1: inactive

How did CC(=O)Nc1ccc(C=NNc2ccc(S(=O)(=O)Nc3ccccc3C(=O)O)cc2[N+](=O)[O-])cc1 do in these assays?
FEN1 inh-1: 50µM; PI5P4K alpha inh: -92; POLI inh: inconclusive; Pol eta inh-1: 22µM; Pol kappa inh-1: inactive; POLI cherry-pick: inconclusive; Pol kappa inh-2: 21; Pol eta inh-2: 76; FEN1 inh-2: 85

How did Cc1ccc(Cl)cc1N1CCN(C(=O)CSc2cc(=O)n(C)c3ccccc23)CC1 do in these assays?
FEN1 inh-1: inactive; POLI inh: inactive; POLB inh: inactive; Pol eta inh-1: inactive; Pol kappa inh-1: inactive

Results for CCCCC1=CC2=C(c3ccco3)C(=O)C(C)(OC(=O)c3ccc(OC)cc3)C(=O)C2=CN1CCCCO (stereo unspecified) ?
FEN1 inh-1: inactive; PI5P4K alpha inh: inactive; POLI inh: inconclusive; POLB inh: inactive; Pol eta inh-1: inactive; Pol kappa inh-1: inactive

Results for CCN(CCCNc1cc2c(c(N)c1S(=O)(=O)O)C(=O)c1ccccc1C2=O)c1ccccc1 ?
PI5P4K alpha inh: -56; Pol eta inh-1: 25µM; POLI cherry-pick: 67; Pol kappa inh-2: inconclusive; Pol eta inh-2: 76; FEN1 inh-2: inconclusive

What do the screens show for `N#C/C(=C\c1cc(O)c(O)c(O)c1)C(N)=O`?
FEN1 inh-1: inconclusive; PI5P4K alpha inh: -76; POLI inh: inconclusive; POLB inh: inconclusive; Pol eta inh-1: inactive; Pol kappa inh-1: inactive; POLI cherry-pick: 19; Pol eta inh-2: 67; FEN1 inh-2: 13

Results for C=C1C[C@H](O[C@@H]2O[C@H](CO)[C@@H](O)[C@H](O)[C@H]2O)[C@@H]2[C@H](OC(=O)[C@H]2C)[C@H]2[C@H](C)[C@H](O)C[C@@H]12 ?
FEN1 inh-1: inactive; PI5P4K alpha inh: inactive; POLI inh: inactive; Pol eta inh-1: inactive; Pol kappa inh-1: inactive
